This is a sample that favours compounds with a hit; in the whole collection about 0.74% have one here.
CCT modulator – cytosolic chaperonin activity modulation. purified chaperonin ATPase assay, HTRF ADP detection, 30 min. activity change, % (no concentration beside the values), hits read low. hit rate 0.3% among 360,000. AID 651819; in the data active means activity change below about -30%; further: on the % scale 0 is the no-effect control and ±100 the full control effect
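TRiC (40 or 20 nM final, by batch activity) in 30 mM Tris pH 7.4, 100 mM KCl, 5 mM MgCl2, 1 mM DTT was treated with compound at 76 uM single dose, then 10 uM ATP, 30 min at 37 °C. ADP was read by HTRF Transcreener.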
TSHR antagonist – blocks TSH signaling through the human TSH receptor | P16473 | TSHR-expressing cells, TSH-stimulated cAMP HTRF, 2 h; active compounds read low | activity change, negative = inhibition, % at 11.5 µM | hit rate 0.2% among 330,000 | AID 504810;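 active means activity change below a set negative limit, meaning inhibition stronger than a set level, cut at about -70% in these data; inconclusive means activity change between two set negative limits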; further: on the % scale 0 is the no-effect control and ±100 the full control effect
Target sequence (P16473 whole entry, looked up): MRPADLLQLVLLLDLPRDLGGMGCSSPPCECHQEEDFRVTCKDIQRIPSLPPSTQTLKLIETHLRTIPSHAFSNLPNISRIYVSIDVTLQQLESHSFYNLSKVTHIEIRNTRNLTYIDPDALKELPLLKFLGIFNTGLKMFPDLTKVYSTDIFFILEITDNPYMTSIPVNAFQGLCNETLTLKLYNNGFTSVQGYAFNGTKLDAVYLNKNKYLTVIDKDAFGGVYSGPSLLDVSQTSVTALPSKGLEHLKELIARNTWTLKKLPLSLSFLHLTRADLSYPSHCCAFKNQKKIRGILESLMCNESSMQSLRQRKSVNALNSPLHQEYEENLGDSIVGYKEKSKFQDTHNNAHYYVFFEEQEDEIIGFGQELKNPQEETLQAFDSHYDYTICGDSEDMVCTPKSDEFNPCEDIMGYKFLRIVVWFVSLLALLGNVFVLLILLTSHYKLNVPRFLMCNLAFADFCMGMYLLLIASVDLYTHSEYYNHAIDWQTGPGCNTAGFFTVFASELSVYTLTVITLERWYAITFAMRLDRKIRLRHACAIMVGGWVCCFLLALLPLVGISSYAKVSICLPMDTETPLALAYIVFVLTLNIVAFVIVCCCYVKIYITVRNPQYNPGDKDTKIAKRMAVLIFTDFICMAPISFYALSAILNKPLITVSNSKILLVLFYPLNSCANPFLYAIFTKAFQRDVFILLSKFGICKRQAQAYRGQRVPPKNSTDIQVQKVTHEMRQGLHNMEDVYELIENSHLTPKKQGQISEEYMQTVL
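TSHR-expressing cells, 200/well, pre-treated with compound, then stimulated with EC80 TSH (4nM final) for 2 hours at 37 deg C. cAMP measured by competitive HTRF: anti-cAMP cryptate antibody in lysis buffer plus cAMP-d2, read after 30 minutes at room temperature.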
TCR act – T cell receptor activation; Potency, µM (doses to about 9.22 µM), for inactives: top-dose activation of IL-2 secretion, most hits filed as activators; primary human leukocytes, anti-CD3, IL-2 HTRF, 48 h; 330,000 tested, under 10 active; active means well fitted activation curve with a large enough effect; inconclusive means small, poorly fitted or top-dose-only effect, or another doubt; inactive means no such curve, though single readings can be large or run the other way; further: % of control where 0% means no effect
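Activity was scored as IL-2 release from primary human leukocytes given only a TCR signal (a-CD3 beads) plus compound for 48 hr. Detection used a two-antibody HTRF format read at 665nm.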
pAkt inh – Akt phosphorylation inhibition; activity change, % for hits at 50 µM; AID 651550; hit rate 0.32% among 360,000; Neuro2A IGF-stimulated pAkt S473 HTRF, 20 min; active compounds read low; in the data active means activity change below about -80%; inconclusive means mostly about -51% to -80%; further: on the % scale 0 is the no-effect control and ±100 the full control effect
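Neuro2A cells in DMEM with 0.5% FBS, overnight at 37 deg C, given compound at single 50 µM final, then IGF (6 nM final) for 20 min at 37 deg C. Lysed; phospho-Akt Ser473 by HTRF after 24 h, 665/615 ratio.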
* = called active by the depositor; [ ] = another dose, or the depositor's remark.

c1ccc2c(c1)CCN(c1ncnc3c1[nH]c1ccccc13)C2 was read as CCT modulator 0, TSHR antagonist inconclusive, TCR act -8% and pAkt inh inactive.
For C/C=C/c1ccc(OCCCNC)c(OC)c1 the results were CCT modulator -12, TSHR antagonist 7, TCR act -1% and pAkt inh -119%*.
For Cc1cc(NS(=O)(=O)c2ccc(NC(=O)Cc3ccc(Cl)c(Cl)c3)cc2)no1 the results were CCT modulator 2, TSHR antagonist -2, TCR act -8% and pAkt inh inactive.
For Cc1ccc(C(=O)N2CCN(c3ccc(F)cc3)CC2)cc1S(=O)(=O)N1CCCCC1 the results were CCT modulator -2, TSHR antagonist -14, TCR act -5% and pAkt inh inactive.
`Cc1cc(C(=O)CN2C(=O)NC(c3ccccc3)(c3ccccc3)C2=O)c(C)n1Cc1ccccc1` gave CCT modulator 1, TSHR antagonist -11, TCR act 0% and pAkt inh -136%*.
For CC(=O)c1ccc(N=Cc2c(O)n(-c3cc(Cl)ccc3N3CCOCC3)c(=O)c3ccccc23)cc1 the results were CCT modulator 0, TSHR antagonist 11, TCR act 1% and pAkt inh -120%*.
`O=C1c2ccsc2SCCN1Cc1ccc(Cl)cc1Cl` gave CCT modulator 0, TSHR antagonist 6, TCR act -6% and pAkt inh -106%*.
COc1ccc(NC(=O)CCCCCN2C(=O)c3cccc([N+](=O)[O-])c3C2=O)c(OC)c1 was read as CCT modulator -39*, TSHR antagonist 0 and pAkt inh inactive.
Screening CC1(C)CC2(CCO1)OC(=O)CC2C(=O)Nc1cccc2ccccc12 (stereo not given) returned CCT modulator -1, TSHR antagonist 14, TCR act -3% and pAkt inh -88%*.
For COc1ccc(C(=O)Nc2nc3ccc(S(C)(=O)=O)cc3s2)cc1 the results were CCT modulator -2, TSHR antagonist 7, TCR act 9%[46.1 µM] and pAkt inh -85%*.
`COc1cc(/C=N/n2cnnc2)ccc1OCCOc1ccccc1` gave CCT modulator -3, TSHR antagonist -5, TCR act 1% and pAkt inh inactive.
CCOC(=O)CSc1nc2cc3c(cc2cc1C#N)OCO3 was read as CCT modulator -3, TSHR antagonist -5, TCR act -3% and pAkt inh inactive.
Screening CN1CCN(NC(=O)c2ccc(Cl)c([N+](=O)[O-])c2)CC1 returned CCT modulator -1, TSHR antagonist 6, TCR act -3% and pAkt inh -112%*.
`C=C1C(=O)C2=CC1CCC(=O)C1(C)CCC(OC(C)=O)C(C)(C)C1CC2O` (stereo not given) gave CCT modulator 1, TCR act -3% and pAkt inh inactive.
`O=C(Nc1nc2ccc(F)cc2s1)C1CCN(S(=O)(=O)c2cc([N+](=O)[O-])ccc2Cl)CC1` gave CCT modulator -5, TSHR antagonist -92*, TCR act 3% and pAkt inh inactive.
`Cc1cc2nc3ccc(=[N+](C)C)cc-3sc2cc1N` gave CCT modulator 3, TSHR antagonist -108*, TCR act 25% and pAkt inh inactive.
`CC(C)[C@H](NS(=O)(=O)c1cccc(C(F)(F)F)c1)C(=O)OCC(=O)NC(=O)NCc1ccco1` gave CCT modulator 4, TCR act -2% and pAkt inh inactive.
`COc1ccc(-c2nc3ccc(N4CCCC4)cc3c(=O)[nH]2)cc1OC` gave CCT modulator -79*, TSHR antagonist -13, TCR act 4% and pAkt inh inactive.
Cc1cc(C)n(-c2n[nH]c(C)c2[N+](=O)[O-])n1 was read as CCT modulator -2, TSHR antagonist 20, TCR act -1% and pAkt inh inactive.
`Cc1nn(Cc2ccccc2)c(C)c1NC(=O)CSc1nc(C2CC2)nc2c1cnn2-c1ccccc1` gave CCT modulator -1, TSHR antagonist -1, TCR act 4% and pAkt inh -114%*.
Screening CSc1ccc(CN2CCC(C)(Oc3cnc(Cl)c4ccccc34)C2)cc1 (stereo not given) returned CCT modulator 0 and pAkt inh inactive.
COc1ccc(OC)c(NC(=O)c2nc(S(=O)(=O)Cc3ccccc3)ncc2Cl)c1 was read as CCT modulator -10, TSHR antagonist -93*, TCR act -3% and pAkt inh inactive.
O=C1Nc2ccccc2N(O)N1c1cc(-c2cccc(Cl)c2)no1 was read as CCT modulator 0, TSHR antagonist 32, TCR act -19% and pAkt inh inactive.
For O=C(O)c1cc([N+](=O)[O-])c(NCCC2=CCCCC2)c([N+](=O)[O-])c1 the results were CCT modulator -1, TSHR antagonist -26, TCR act -6% and pAkt inh inactive.
O=C(COC(=O)c1cc(F)c(F)cc1Cl)NC1CC1 was read as CCT modulator -3, TSHR antagonist -7, TCR act 8% and pAkt inh inactive.
For O=C(c1ccccc1)n1nc(-c2ccccc2)nc1NCc1ccco1 the results were CCT modulator -1, TSHR antagonist 15, TCR act 3% and pAkt inh inactive.
`O=C(CSc1nc2nc[nH]c2c(=O)[nH]1)NC1CCCCC1` gave CCT modulator 0, TSHR antagonist -1, TCR act -1% and pAkt inh inactive.
`CC(C)CN(CC(C)C)C(=O)CCCC(=O)N(CC(C)C)CC(C)C` gave CCT modulator 0, TSHR antagonist 11, TCR act -1%[46.1 µM] and pAkt inh inactive.
O=C(NCCc1ccc(Cl)cc1)C1CCCN1C(=O)Nc1ccccc1 (stereo not given) was read as CCT modulator -9, TSHR antagonist -5 and pAkt inh inactive.
For CCOC(=O)c1c(C2COc3ccccc3O2)csc1N (stereo not given) the results were CCT modulator -41*, TSHR antagonist -3, TCR act -4% and pAkt inh inactive.
For Cc1onc(-c2ccccc2)c1C(=O)Nc1ccc(Br)cc1Cl the results were CCT modulator -2, TSHR antagonist 23, TCR act -3% and pAkt inh inactive.
For CN(CC(=O)Nc1ccc(Cl)c(C(F)(F)F)c1)C(=O)c1ccccc1SCC(=O)N1CCCC1 the results were CCT modulator -1, TCR act 0% and pAkt inh inactive.
Cc1cc(C)n(S(=O)(=O)c2cc(Cl)ccc2Cl)n1 was read as CCT modulator 0, TSHR antagonist 5, TCR act -3% and pAkt inh -121%*.
`O=S1(=O)C=C(Sc2nc3ccccc3s2)c2ccccc21` gave CCT modulator 0, TSHR antagonist inconclusive, TCR act 2% and pAkt inh -108%*.
For CCOC(=O)C1CCN(c2nc(-c3ccc(Br)cc3)cs2)CC1 the results were TSHR antagonist -19.

Screens as filed in PubChem BioAssay.
